A selection: hits, their analogues and other compounds. The true share with any hit is near 2.7%.
GLP1R inv ag = qHTS of GLP-1 Receptor Inverse Agonists (Inhibition Mode). HEK293 GLP-1R CRE-luciferase, luminescence, 24 h; GLP-1R form is constitutively active. Potency, µM (highest dose often 38.3 µM), inactives show at the highest dose activity change, negative = inhibition, most hits filed as inhibitors. 1.6% of 410,000 active. AID 624417, 2012; also: % is scaled to controls: 0 for no effect and ±100 for the full control effect; nearly all actives have a fitted effect of over 55% in size
Target sequence (P43220 whole entry, looked up): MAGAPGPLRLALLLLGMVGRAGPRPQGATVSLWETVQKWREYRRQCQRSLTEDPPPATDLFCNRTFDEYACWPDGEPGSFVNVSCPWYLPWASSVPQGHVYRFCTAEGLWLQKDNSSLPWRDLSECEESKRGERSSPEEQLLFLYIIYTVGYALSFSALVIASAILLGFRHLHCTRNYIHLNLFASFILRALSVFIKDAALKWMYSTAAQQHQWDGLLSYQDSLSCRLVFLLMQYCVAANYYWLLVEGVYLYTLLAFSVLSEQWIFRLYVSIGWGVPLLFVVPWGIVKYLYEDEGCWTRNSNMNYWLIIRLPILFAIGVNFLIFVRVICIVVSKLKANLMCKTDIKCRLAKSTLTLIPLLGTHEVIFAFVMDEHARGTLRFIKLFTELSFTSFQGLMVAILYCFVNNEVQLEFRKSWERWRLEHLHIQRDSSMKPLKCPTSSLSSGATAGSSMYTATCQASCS
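Using stably transfected HEK293 (constitutively active GLP-1R, cAMP-luciferase reporter), compounds were incubated 24 hr and luciferase measured by luminescence.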
GLP1R ag = qHTS of GLP-1 Receptor Agonists; Glucagon-like peptide 1 receptor (Homo sapiens), P43220; HEK293 GLP-1R CRE-luciferase, luminescence, 4-6 h; cells express a hypersensitive GLP-1R form; Potency, µM (highest dose often 45.6 µM), without a hit: at the top dose activation, actives largely listed as activators; 0.007% of 380,000 active; also: % of control where 0% means no effect
BRCA1 expr up = qHTS Assay to Identify Small Molecule Activators of BRCA1 Expression. Potency, µM (top dose mostly 46.1 µM), for inactives: top-dose activation, actives largely listed as activators. AID 624202, 2012. MCF7-BRCA1-FFLuc reporter, luminescence, 48 h; response scale: scaled: vehicle 0%, 10 µM genistein 100%. 1.1% of 380,000 active; also: nearly all actives have a fitted effect of over 80% in size
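Luminescence from a BRCA1-driven firefly luciferase in MCF7 cells was read after 48 h compound exposure at 37 C. Data normalized against DMSO and a 10microM genistein activation control, then curve-fitted across the titration.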
Integrin act MD = qHTS for Activators of Integrin-Mediated Alleviation for Muscular Dystrophy. alpha7betagal myoblasts, beta-gal FDG fluorescence, 48 h. Potency, µM (top dose mostly 38.3 µM), for the others: at the top dose activation, actives largely listed as activators. 0.064% of 350,000 active. AID 624291, 2012;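 also: 100% = response of the positive control SU9516; nearly all actives have a fitted effect of over 60% in size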
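alpha7betagal+/- myoblasts (passage 13, 250/well) treated 48 h at 37C with compounds at 1:260 dilution of DMSO stock. Lysed, then beta-galactosidase activity read as FDG fluorescence (ex 480/em 540) after 30 min, with pre-read for autofluorescence.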
GLP1R cytotox = qHTS of GLP-1 Receptor Inverse Agonists: Cytotox Screen. AID 624418, 2012. Potency, µM (series often up to 38.3 µM), for the others: top-dose activity change, negative = inhibition, most hits filed as inhibitors. 0.13% of 410,000 active. HEK293 cAMP-luciferase reporter cells, luminescence, 24 h;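 also: loss of luciferase light is scored as toxicity; % is scaled to controls: 0 for no effect and ±100 for the full control effect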
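Luminescence readout: signal drop marks cytotoxicity. Plated cells grew 12 h at 37 °C, 5% CO2, received 23 nL compound for 24 h, then got luciferase reagent, read after 12 min at RT.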
Numbers without * were called inactive. Calls follow the shape of the dose curve; as a rule, active = well fitted curve in the direction sought with a large enough effect; inconclusive = small, poorly fitted or top-dose-only effect, or another doubt; inactive = no such curve, though single readings can be large; an effect the other way counts as inactive or inconclusive. Potency is read from the fitted curve at half-maximal effect.

What do the screens show for `CCOC(=O)c1sc(Nc2ccccc2Cl)nc1C`?
GLP1R inv ag: inconclusive; GLP1R ag: 18.8%; BRCA1 expr up: 8.91µM*; Integrin act MD: -16.7%; GLP1R cytotox: 4.2%

How did Cc1cc(N2CCCCCC2)nc(-c2ccccc2O)n1 do in these assays?
GLP1R inv ag: inconclusive; GLP1R ag: -4.8%; BRCA1 expr up: 42.3%; Integrin act MD: 4.0%; GLP1R cytotox: -1.3%

Results for COc1cc(CNCCc2ccccc2)cc(Br)c1OCC(=O)Nc1ccccc1C ?
GLP1R inv ag: 7.94µM*; GLP1R ag: -1.1%; BRCA1 expr up: -24.1%; Integrin act MD: -67.6%; GLP1R cytotox: inconclusive

How did CSCCC(NS(=O)(=O)c1cccc(C(F)(F)F)c1)C(=O)Nc1ccccc1N1CCCC1 (stereo not given) do in these assays?
GLP1R inv ag: 10µM*; GLP1R ag: -15.7%; BRCA1 expr up: -42.0%; Integrin act MD: -17.2%; GLP1R cytotox: -15.6%

Results for Clc1ccc(OCCCN2CCCCC2)c(Br)c1 ?
GLP1R inv ag: inconclusive; GLP1R ag: -4.2%; BRCA1 expr up: 10µM*; Integrin act MD: -51.7%; GLP1R cytotox: -13.4%

Results for Cc1ccccc1C(=O)N=c1sccn1C ?
GLP1R inv ag: 5.4%; GLP1R ag: 11.3%; BRCA1 expr up: inconclusive; Integrin act MD: 11.6%; GLP1R cytotox: 12.8%

Results for OC(COc1ccc(CNCCc2ccccc2F)cc1)CN1CCCCC1 (stereo not given) ?
GLP1R inv ag: 5.01µM*; GLP1R ag: -2.9%; BRCA1 expr up: -33.5%; Integrin act MD: -8.9%; GLP1R cytotox: 3.0%

How did COc1ccc(-c2nc(CSCC(=O)N3CCN(c4cccc(C)c4C)CC3)c(C)o2)cc1OC do in these assays?
GLP1R inv ag: 10µM*; GLP1R cytotox: -14.1%

How did COCCN(C(=O)Cc1cccs1)C(C(=O)NCc1ccc(OC)cc1)c1ccc(C(C)C)cc1 (stereo not given) do in these assays?
GLP1R inv ag: inconclusive; GLP1R ag: -4.8%; BRCA1 expr up: -14.2%; Integrin act MD: -31.8%; GLP1R cytotox: -27.0%

What do the screens show for `CCn1c2ccc(C)cc2c2nnc(SCCN3CCCCC3)nc21`?
GLP1R inv ag: inconclusive; GLP1R ag: 19.4%; BRCA1 expr up: -41.3%; Integrin act MD: inconclusive; GLP1R cytotox: -0.6%

How did CC(OC(=O)c1ccc(O)cc1)C(=O)Nc1nc(-c2ccccc2)cs1 (stereo not given) do in these assays?
GLP1R inv ag: -30.6%; GLP1R ag: 7.2%; BRCA1 expr up: 8.5%; Integrin act MD: -39.7%; GLP1R cytotox: -2.0%

How did O=C(NCCc1c[nH]c2ccccc12)c1cc(Cl)c2c(c1)OCO2 do in these assays?
GLP1R inv ag: inconclusive; GLP1R ag: 24.9%; BRCA1 expr up: 3.55µM*; Integrin act MD: -20.7%; GLP1R cytotox: -11.0%

Results for O=C(Cc1cccc(C(F)(F)F)c1)Nc1cccc(S(=O)(=O)N2CCCC2)c1 ?
GLP1R inv ag: 8.91µM*; GLP1R ag: -1.8%; BRCA1 expr up: -37.8%; Integrin act MD: -15.5%; GLP1R cytotox: -8.0%

What do the screens show for `CC(OC(=O)CNC(=O)c1ccccc1F)C(=O)Nc1nc(-c2ccccc2)cs1` (stereo not given)?
GLP1R inv ag: 11.2%; GLP1R ag: 2.1%; BRCA1 expr up: 6.31µM*; Integrin act MD: 12.9%; GLP1R cytotox: -8.3%

What do the screens show for `Cc1nc(-c2ccc(S(=O)(=O)NCc3ccc(OC(C)C)cc3)cc2)co1`?
GLP1R inv ag: -11.7%; GLP1R ag: 10.1%; BRCA1 expr up: -8.0%; GLP1R cytotox: -5.1%

Results for Cc1ccc(/C=N/Nc2ccc(F)cc2F)s1 ?
GLP1R inv ag: 5.01µM*; GLP1R ag: 0.9%; BRCA1 expr up: 70.3%; Integrin act MD: inconclusive; GLP1R cytotox: -13.5%

How did COCCNC(=O)c1ccc(Cl)c(Cl)c1 do in these assays?
GLP1R inv ag: 58.5%; GLP1R ag: 1.0%; BRCA1 expr up: 8.9%; Integrin act MD: 12.7%; GLP1R cytotox: 1.3%

What do the screens show for `Cc1cccc(-c2nc(C#N)c(NC3CCCCC3)o2)c1`?
GLP1R inv ag: inconclusive; GLP1R ag: 6.3%; BRCA1 expr up: 3.16µM*; Integrin act MD: -12.3%; GLP1R cytotox: 0.1%

How did COCC1=C(C(=O)OC(C)OC(=O)OC(C)C)N2C(=O)C(NC(=O)/C(=N/OC)c3csc(N)n3)[C@H]2SC1 (stereo not given in full) do in these assays?
GLP1R ag: -2.1%

How did Nc1c(C(=O)Nc2ccc3c(c2)OCCO3)nnn1Cc1cccc(Cl)c1 do in these assays?
GLP1R inv ag: -21.7%; GLP1R ag: 12.6%; BRCA1 expr up: 3.16µM*; Integrin act MD: -33.6%; GLP1R cytotox: -4.6%

How did CN(C)CCCN(C(=O)c1ccc2c(c1)CCCC2)c1nc2ccc(F)cc2s1 do in these assays?
GLP1R inv ag: 6.5%; GLP1R ag: -11.2%; BRCA1 expr up: -57.3%; Integrin act MD: -35.2%; GLP1R cytotox: inconclusive

How did CCCN(CCC)CCCNC(=O)c1cc2c(-c3ccc(Cl)cc3)nn(C)c2s1 do in these assays?
GLP1R inv ag: -9.2%; BRCA1 expr up: -68.8%; GLP1R cytotox: 2.3%

What do the screens show for `COc1ccc(C(=O)CC(=O)c2ccccc2O)cc1OC`?
GLP1R inv ag: 27.1%; GLP1R ag: 28.8%; BRCA1 expr up: 12.6µM*; Integrin act MD: 23.2%; GLP1R cytotox: 177.5%

How did Cc1ccc(C(c2sc3nc(C)nn3c2O)N2CCN(c3ccccc3F)CC2)cc1 (stereo not given) do in these assays?
GLP1R inv ag: 8.91µM*; GLP1R ag: -7.2%; BRCA1 expr up: -11.6%; Integrin act MD: 4.3%; GLP1R cytotox: -16.3%

Results for c1ccc(OCCSc2ncnc3nc[nH]c23)cc1 ?
GLP1R inv ag: 49.1%; GLP1R ag: 13.4%; BRCA1 expr up: 8.91µM*; Integrin act MD: 4.4%; GLP1R cytotox: -12.1%

Results for CCc1ccccc1NC(=O)Nc1cccn(Cc2ccccc2F)c1=O ?
GLP1R inv ag: 10µM*; GLP1R ag: 9.5%; BRCA1 expr up: -28.5%; Integrin act MD: 15.5%; GLP1R cytotox: -6.0%

Results for CC(C)(C)c1ccc(C(=O)NCCc2csc3nc(-c4ccccc4F)nn23)cc1 ?
GLP1R inv ag: inconclusive; GLP1R cytotox: -6.4%

How did Cc1ccc(-c2ccc(/C=N/c3ncn[nH]3)o2)cc1Cl do in these assays?
GLP1R inv ag: 8.91µM*; GLP1R ag: -17.1%; BRCA1 expr up: -4.2%; Integrin act MD: -1.2%; GLP1R cytotox: inconclusive
